# Measurements taken from PubChem BioAssay AID1159580 (chemical genetic matrix, 2015).
# Values joined by “and” are separate entries in the source; they are usually repeats but may differ in a detail not shown here. Equal values may be shown once. Out of some 5,500 compounds screened, about 2,000 (36%) were called active. Not shown: some 18% with an inconclusive outcome. The list shows a part of the results. Values without a mark were called inactive. No stated cut-off is given here; in the data, active means normalized growth mostly below about 0.91 (no sharp cut-off); inconclusive means no clear call, values can overlap the other calls; inactive means mostly above about 0.92.
# Assay: chemical genetic growth profiling, strain panel (AID 1159580);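 further: tested at 20 µM; growth read once vehicle control cultures reached saturation at 30 °C; 1 = growth at the plate median or of vehicle wells; lower values mean less growth of the strain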
# Conditions: growth OD
structure (smiles),measurement,setting,value
NCCc1ccc(O)cc1,normalized growth,"S. cerevisiae deletion strains, locus YJR075W, strain HOC1, hits give low values",1.01
same,normalized growth,"S. cerevisiae deletion strains, locus YKL009W, strain mrt4, hits give low values",0.992
same,normalized growth,"S. cerevisiae deletion strains, locus YKL068W, hits give low values",0.994
same,normalized growth,"S. cerevisiae deletion strains, locus YKL085W, strain MDH1 (second series), hits give low values",0.996
same,normalized growth,"S. cerevisiae deletion strains, locus YKL085W, strain MDH1, hits give low values",0.996
same,normalized growth,"S. cerevisiae deletion strains, locus YKL160W, strain elf1, hits give low values",1.01
same,normalized growth,"S. cerevisiae deletion strains, locus YKL190W, strain CNB1, hits give low values",1.01
same,normalized growth,"S. cerevisiae deletion strains, locus YKR001C, strain vps1, hits give low values",0.978
same,normalized growth,"S. cerevisiae deletion strains, locus YKR026C, strain gcn3, hits give low values",0.972
same,normalized growth,"S. cerevisiae deletion strains, locus YKR091W, strain srl3, hits give low values",0.986
same,normalized growth,"S. cerevisiae deletion strains, locus YLL001W, strain dnm1, hits give low values",0.982
same,normalized growth,"S. cerevisiae deletion strains, locus YLL026W, hits give low values",0.985
same,normalized growth,"S. cerevisiae deletion strains, locus YLL041C, strain sdh2, hits give low values",0.978
same,normalized growth,"S. cerevisiae deletion strains, locus YLR027C, strain aat2, hits give low values",0.984
same,normalized growth,"S. cerevisiae deletion strains, locus YLR039C, strain RIC1, hits give low values",1.02
same,normalized growth,"S. cerevisiae deletion strains, locus YLR058C, strain SHM2, hits give low values",1.01
same,normalized growth,"S. cerevisiae deletion strains, locus YLR102C, strain apc9, hits give low values",0.999
same,normalized growth,"S. cerevisiae deletion strains, locus YLR113W, strain HOG1, hits give low values",0.973
same,normalized growth,"S. cerevisiae deletion strains, locus YLR221C, strain rsa3, hits give low values",0.951
same,normalized growth,"S. cerevisiae deletion strains, locus YLR258W, strain gsy2, hits give low values",0.985
same,normalized growth,"S. cerevisiae deletion strains, locus YLR262C, strain YPT6 (second series), hits give low values",0.976
same,normalized growth,"S. cerevisiae deletion strains, locus YLR262C, strain YPT6, hits give low values",1.02
same,normalized growth,"S. cerevisiae deletion strains, locus YLR268W, strain sec22, hits give low values",0.993
same,normalized growth,"S. cerevisiae deletion strains, locus YLR320W, strain mms22, hits give low values",0.962
same,normalized growth,"S. cerevisiae deletion strains, locus YLR330W, strain CHS5, hits give low values",1.01
same,normalized growth,"S. cerevisiae deletion strains, locus YLR342W, strain FKS1 (second series), hits give low values",1
same,normalized growth,"S. cerevisiae deletion strains, locus YLR342W, strain FKS1, hits give low values",0.98
same,normalized growth,"S. cerevisiae deletion strains, locus YLR357W, strain rsc2, hits give low values",0.956
same,normalized growth,"S. cerevisiae deletion strains, locus YLR370C, strain arc18, hits give low values",0.984
same,normalized growth,"S. cerevisiae deletion strains, locus YLR371W, strain rom2, hits give low values",0.981
same,normalized growth,"S. cerevisiae deletion strains, locus YLR384C, strain iki3, hits give low values",0.958
same,normalized growth,"S. cerevisiae deletion strains, locus YLR418C, strain cdc73, hits give low values",1.02
same,normalized growth,"S. cerevisiae deletion strains, locus YML016C, strain PPZ1, hits give low values",1
same,normalized growth,"S. cerevisiae deletion strains, locus YML032C, strain rad52, hits give low values",1.02
same,normalized growth,"S. cerevisiae deletion strains, locus YML120C, strain ndi1, hits give low values",0.994
same,normalized growth,"S. cerevisiae deletion strains, locus YML124C, strain tub3, hits give low values",1
same,normalized growth,"S. cerevisiae deletion strains, locus YMR058W, strain fet3, hits give low values",0.973
same,normalized growth,"S. cerevisiae deletion strains, locus YMR078C, strain ctf18, hits give low values",0.99
same,normalized growth,"S. cerevisiae deletion strains, locus YMR125W, strain sto1, hits give low values",0.989
same,normalized growth,"S. cerevisiae deletion strains, locus YMR129W, hits give low values",0.973
same,normalized growth,"S. cerevisiae deletion strains, locus YMR205C, strain PFK2, hits give low values",1.01
same,normalized growth,"S. cerevisiae deletion strains, locus YMR223W, strain ubp8, hits give low values",1.01
same,normalized growth,"S. cerevisiae deletion strains, locus YMR231W, strain pep5, hits give low values",0.97
same,normalized growth,"S. cerevisiae deletion strains, locus YMR263W, strain SAP30, hits give low values",1.01 and 1
same,normalized growth,"S. cerevisiae deletion strains, locus YMR307W, strain GAS1, hits give low values",0.979 and 1.01
same,normalized growth,"S. cerevisiae deletion strains, locus YNL067W, strain RPL9B, hits give low values",1.01
same,normalized growth,"S. cerevisiae deletion strains, locus YNL071W, strain lat1, hits give low values",0.989
same,normalized growth,"S. cerevisiae deletion strains, locus YNL153C, strain GIM3, hits give low values",1.01 and 1.04
same,normalized growth,"S. cerevisiae deletion strains, locus YNL175C, strain NOP13, hits give low values",1.03
same,normalized growth,"S. cerevisiae deletion strains, locus YNL183C, strain NPR1, hits give low values",0.953
same,normalized growth,"S. cerevisiae deletion strains, locus YNL197C, strain WHI3, hits give low values",1
same,normalized growth,"S. cerevisiae deletion strains, locus YNL209W, strain ssb2, hits give low values",1
same,normalized growth,"S. cerevisiae deletion strains, locus YNL224C, strain SQS1, hits give low values",1
same,normalized growth,"S. cerevisiae deletion strains, locus YNL233W, strain BNI4, hits give low values",1
same,normalized growth,"S. cerevisiae deletion strains, locus YNL248C, strain rpa49, hits give low values",0.856 (active)
same,normalized growth,"S. cerevisiae deletion strains, locus YNL250W, strain rad50, hits give low values",0.995
same,normalized growth,"S. cerevisiae deletion strains, locus YNL271C, strain bni1, hits give low values",0.993
same,normalized growth,"S. cerevisiae deletion strains, locus YNL298W, strain CLA4, hits give low values",1
same,normalized growth,"S. cerevisiae deletion strains, locus YNL307C, strain MCK1, hits give low values",1.02
same,normalized growth,"S. cerevisiae deletion strains, locus YNL322C, strain KRE1 (second series), hits give low values",0.992
same,normalized growth,"S. cerevisiae deletion strains, locus YNL322C, strain KRE1, hits give low values",1 and 0.993
same,normalized growth,"S. cerevisiae deletion strains, locus YNR049C, strain mso1, hits give low values",0.98
same,normalized growth,"S. cerevisiae deletion strains, locus YNR052C, strain pop2, hits give low values",0.988
same,normalized growth,"S. cerevisiae deletion strains, locus YOL012C, strain htz1",0.829
same,normalized growth,"S. cerevisiae deletion strains, locus YOL147C, strain pex11, hits give low values",1
same,normalized growth,"S. cerevisiae deletion strains, locus YOR001W, strain rrp6, hits give low values",0.927
same,normalized growth,"S. cerevisiae deletion strains, locus YOR061W, strain CKA2, hits give low values",1.01
same,normalized growth,"S. cerevisiae deletion strains, locus YOR069W, strain VPS5, hits give low values",1
same,normalized growth,"S. cerevisiae deletion strains, locus YOR070C, strain gyp1, hits give low values",0.963
same,normalized growth,"S. cerevisiae deletion strains, locus YOR080W, strain dia2, hits give low values",0.968
same,normalized growth,"S. cerevisiae deletion strains, locus YOR083W, strain WHI5 (second series), hits give low values",1.03
same,normalized growth,"S. cerevisiae deletion strains, locus YOR083W, strain WHI5, hits give low values",1.01
same,normalized growth,"S. cerevisiae deletion strains, locus YOR106W, strain vam3, hits give low values",1.02
same,normalized growth,"S. cerevisiae deletion strains, locus YOR136W, strain idh2, hits give low values",0.996
same,normalized growth,"S. cerevisiae deletion strains, locus YOR144C, strain elg1, hits give low values",0.992
same,normalized growth,"S. cerevisiae deletion strains, locus YOR184W, strain ser1, hits give low values",1
same,normalized growth,"S. cerevisiae deletion strains, locus YOR231W, strain MKK1, hits give low values",0.963
same,normalized growth,"S. cerevisiae deletion strains, locus YOR265W, strain rbl2, hits give low values",1
same,normalized growth,"S. cerevisiae deletion strains, locus YOR270C, strain vph1, hits give low values",0.964
same,normalized growth,"S. cerevisiae deletion strains, locus YOR290C, strain snf2, hits give low values",1
same,normalized growth,"S. cerevisiae deletion strains, locus YOR316C, strain cot1, hits give low values",1
same,normalized growth,"S. cerevisiae deletion strains, locus YPL051W, strain arl3, hits give low values",0.987
same,normalized growth,"S. cerevisiae deletion strains, locus YPL055C, strain LGE1, hits give low values",1.01
same,normalized growth,"S. cerevisiae deletion strains, locus YPL078C, strain atp4, hits give low values",0.997
same,normalized growth,"S. cerevisiae deletion strains, locus YPL106C, strain sse1, hits give low values",0.987
same,normalized growth,"S. cerevisiae deletion strains, locus YPL240C, strain hsp82, hits give low values",0.976
same,normalized growth,"S. cerevisiae deletion strains, locus YPL241C, strain CIN2, hits give low values",1.01 and 1
same,normalized growth,"S. cerevisiae deletion strains, locus YPL256C, strain CLN2, hits give low values",0.953
same,normalized growth,"S. cerevisiae deletion strains, locus YPR119W, strain clb2, hits give low values",0.992
same,normalized growth,"S. cerevisiae deletion strains, locus YPR141C, strain kar3, hits give low values",0.996
same,normalized growth,"S. cerevisiae deletion strains, locus YPR163C, strain tif3, hits give low values",1.01
same,normalized growth,"S. cerevisiae deletion strains, locus YPR167C, strain met16, hits give low values",1.01
same,normalized growth,"S. cerevisiae deletion strains, strain wtn01, hits give low values",0.984
same,normalized growth,"S. cerevisiae strains, strain wild type, hits give low values",1
